About 420 (0.38%) of roughly 110,000 compounds were called active. The sample holds actives, similar compounds and a random draw of the others, so the mix is not that of the screen. Rule as the data show it: active = inhibition above about 30% (passing the limit was not always enough); inconclusive = no clear call, values can overlap the other calls.

This test relates to RmlC (dTDP-4-dehydrorhamnose 3,5-epimerase) and RmlD (dTDP-4-dehydrorhamnose reductase), coupled enzyme assay. The test can be described thus: RmlC and RmlD coupled enzyme inhibitors, primary screen, biochemical, 384-well, compound mixtures, retest (AID 1532). The following applies: 384-well mixture HTS, at 5.5 µM, stronger effect = higher value.
The mark [1] stands for this setting: measured here: mean retest inhibition.

For `C#CCNC(=O)[C@H](Cc1ccc(C(=O)c2ccccc2)cc1)NC(=O)OC(C)(C)C`, the inhibition was -13.5% (inactive). On the same count and under the same terms, then `CCO[C@H]1OC(C(=O)O)=C[C@@H](C2CCCCC2)[C@@H]1CCCO`, with -6.81% (inactive). Same read-out and setting: in the case of `O=C(NCC1CC1)c1onc(CSc2ccccc2)c1C(=O)NCC1CC1` it was -3.31% (inactive); in that of `CC1(OC(=O)CCc2ccccc2)C(=O)C=C2C=C(c3ccc(C#N)cc3)N(CCc3ccccn3)C=C2C1=O` (centres undefined), 3.85% (inactive); in that of `CCCC(=O)Nc1cccc(-c2cn3ccsc3n2)c1`, 3.46% (inactive).

With `CN1CCN(C(=O)C2=C[C@H](c3ccc4c(c3)OCO4)C[C@H](OCc3ccc(CO)cc3)O2)CC1`, the inhibition was 8.25% (inactive). `COc1ccc(CN2CC[C@H]3C=CC[C@@H](C(=O)N4CCOCC4)[C@H]3C2=O)cc1OC`: the inhibition was 7.97% (inactive). Turning to `COc1cccc(-c2nnc(N(C)C(=O)c3ccno3)s2)c1`, the inhibition was 11.7% (inactive). Take `CC(=O)Nc1cccc(-c2cnc3ccccc3n2)c1`: the inhibition is 13.8% (inactive). On the same count and under the same terms, then `COc1ccc(OC)c2[nH]c(=O)c(CCNC(=O)C(C)(C)C)cc12`, with 8.84% (inactive). Same read-out and setting: in the case of `CCC(=O)Nc1cccc(C2=NOC3(C2)C[C@@H](C(N)=O)N(C(=O)c2cc([N+](=O)[O-])cc([N+](=O)[O-])c2C)C3)c1` (some centres undefined) it was 4.35% (inactive). On the same count and under the same terms, then `O=C1N[C@@H](Cc2ccccc2)C(=O)N2[C@@H]3N(S(=O)(=O)c4ccc(F)cc4)c4ccccc4[C@]3(Br)C[C@@H]12`, with -18.2% (inactive); and `O=C1N[C@H](Cc2ccccc2)C(=O)N[C@H]1Cc1cn(S(=O)(=O)c2ccccc2)c2ccccc12`, with -14.5% (inactive). Take `CC(=O)Nc1sc2c(c1C(c1cccc(F)c1)N1CCN(CCO)CC1)CCCC2` (centres undefined): the inhibition is -13.5% (inactive). Still for that read-out and setting: then `C=C1CCN([C@H](C(=O)NCc2cc(OC)c(OC)c(OC)c2)C(C)C)S(=O)(=O)c2ccccc21`, with 5.25% (inactive); and `COC(C/C=C/C(=O)[C@@H](C)OCc1ccccc1)OC`, with 9.13% (inactive); and `NC(=O)CC[C@@H]1NC(=O)[C@@H]2CCCN2C(=O)c2cc([N+](=O)[O-])cc(F)c2NCCC[C@@H](C(N)=O)NC1=O`, with -71.2% (inactive). With `C#CCCOC(=O)N1C2=NC(C(=O)OC)=C(C(=O)OC)[C@@H]3N(C)c4ccc(OC)cc4[C@]23C[C@H]1C(=O)OC`, the inhibition is -9.08% (inactive).

Regarding `C#CCO[C@@H]1C[C@H](n2cnc3c(=O)[nH]c(NC(=O)C(C)C)nc32)O[C@@H]1CO`, the inhibition was 17.4% (inactive).

As to `COc1ccc(-c2nnc(SCC(=O)c3ccc4c(c3)OCCO4)o2)cc1`, the inhibition was -6.96% (inactive).

`O=C(O)C1=C[C@H](c2cccs2)C[C@H](OCCCCO)O1`: the inhibition was 5.69% (inactive). The same measure, in the same setting: then `CCC(C)[C@@H](C(=O)N1CCNCC1)n1cc(CCCCN)nn1` (some centres undefined), with -10% (inactive); and `COc1ccc(COCCN2CCN(S(=O)(=O)c3ccccc3)CCC2=O)cc1`, with 2.31% (inactive).

For the compound `CCO[C@H]1OC(C(=O)NCc2ccccc2)=C[C@@H](c2coc3ccccc3c2=O)[C@@H]1CCCO`, the inhibition is 1.17% (inactive). As for `Cc1cccc(NC(=O)c2sc3nc4c(c(-c5ccco5)c3c2N)CCC4)c1`, the inhibition was 20.3% (inactive).

`CCN1C(=O)N[C@@H](CCc2ccccc2)C(C(=O)OC)=C1C`: the inhibition is 4.12% (inactive). For the compound `Cc1ccc(-c2csc(NCCc3nc4cc(Cl)c(Cl)cc4n3CCOCCO)n2)cc1`, the inhibition was 7.32% (inactive). Still for that read-out and setting: then `C=CCNC(=O)c1csc(-c2ccccc2)n1`, with 10.9% (inactive). In the case of `C=CCNc1nc(N)c(C(=C(C#N)C#N)c2ccccc2)s1`, for the setting “above what the read-out allows, likely interference”, the inhibition is 654% (active).

Take `CCOC(=O)CN1C(=O)N[C@@H](c2ccc(Br)cc2)C(C(C)=O)=C1C`: the inhibition is -1.77% (inactive). Still for that read-out and setting: in the case of `COC(=O)c1c(C)cc(O)c(C)c1O` it was 12% (inactive); in that of `CC(C)(C)Oc1ccccc1Nc1nc(NCCO)nc(N2CCCC2)n1`, -10.1% (inactive). `NC1=NC[C@@H](Cc2ccc(O)cc2)N1CC1CCCCC1`: the inhibition was 10.2% (inactive).

Regarding `C=CCOC(=O)C1=C[C@@H](c2ccccc2)C[C@@H](OCc2ccc(CO)cc2)O1`, the inhibition is 4.95% (inactive). Consider `CC[C@H](C)[C@@H](C(=O)N1CCNCC1)n1cc([C@@H](N)Cc2ccc(O)cc2)nn1`, for which the inhibition was -30% (inactive).

Turning to `CC1(c2nnc(-c3ccncc3)o2)CC(c2cccnc2)=NO1` (centres undefined), the inhibition is -44.9% (inactive). For `O=C1CCC(=O)N(O)CCCCCNC(=O)CCC(=O)N(O)CCCCCNC(=O)CCC(=O)N(O)CCCCCN1`, the inhibition is -1.74% (inactive). Take `Fc1ccc2nc(Nc3nc4c(s3)CCCC4)sc2c1`: the inhibition was 35.3% (active). Also, the inhibition under setting [1] came out at 127%. Take `O=C(CCS(=O)(=O)c1ccccc1)Nc1nc2c(s1)CCCC2`: the inhibition was -10.7% (inactive).

Take `Fc1ccc2nc(N3CCCCC3)sc2c1`: the inhibition is -11.1% (inactive). Same read-out and setting: then `CCCCN1C(N)=NC[C@@H]1CC1CCCCC1`, with 6.72% (inactive); and `NC(=O)[C@H]1CC2(CC(c3cccc(NC(=O)[C@H]4CCC(=O)N4)c3)=NO2)CN1C(=O)c1ccccc1C(=O)c1ccccc1` (some centres undefined), with 20.3% (inactive).

Take `Cc1cccc(NC(=S)NCc2ccc3[nH]c4c(c3c2)CCCC4)c1`: the inhibition is -2.9% (inactive). The same measure, in the same setting: in the case of `COc1ccc(SCCN2CCN(CC(C)C)CCC2=O)cc1` it was 8.87% (inactive). Regarding `COc1ccc(C(=O)Nc2nc(-c3ccc(S(=O)(=O)N4CCOCC4)cc3)cs2)cc1`, the inhibition is -26.7% (inactive). On to `CCOC(=O)CSc1nnc(NC(=O)c2cccc(S(=O)(=O)N3CCCC3)c2)s1`, for which the inhibition was 5.07% (inactive). As for `CCOC(=O)c1csc(NC(=O)c2ccc(S(=O)(=O)N3CCCC3)cc2)n1`, the inhibition is 96.7% (active). For the same compound, the inhibition under setting [1] turned out to be 82.9%. On to `Cc1nc(-c2ccc(Cl)cc2)sc1C1(C)CC(c2ccccc2F)=NO1` (centres undefined), for which the inhibition was 7.68% (inactive). As to `COC(=O)C1=C[C@@H](C(=O)OC)[C@@H]2C3=C(C(=O)[C@]2(C)NC(=O)c2ccccc2)[C@H](C)n2c(=O)n(C)c(=O)n2[C@@H]3C1`, the inhibition is 2.28% (inactive). With `O=C(C1=C[C@H](c2ccc(C(F)(F)F)cc2)C[C@H](OCc2ccc(CO)cc2)O1)N1CCN(Cc2ccccc2)CC1`, the inhibition was 3.78% (inactive).

As for `CCN1C(=O)N[C@@H](c2ccccc2)C(C(=O)OC)=C1C`, the inhibition is -30% (inactive). The same measure, in the same setting: then `Cc1ccc(C)c(CSc2nc(-c3ccco3)nc3c2c(=O)n(C)c(=O)n3C)c1`, with 4.13% (inactive); and `C/C=C(/C)C(=O)Nc1cccc(C2=NOC3(C2)C[C@@H](C(N)=O)N(C(=O)C2(C)CC2)C3)c1` (some centres undefined), with 4.45% (inactive). The same measure, in the same setting: in the case of `NC(=O)C1=C[C@@H](c2csc3ccccc23)C[C@@H](OCc2ccc(CO)cc2)O1` it was 19.8% (inactive); in that of `CCCCCCCCCCCCN1[C@@H](CC(C)=O)c2cc(F)cc(F)c2S1(=O)=O`, -11.3% (inactive); in that of `COc1ccccc1C1=CC(=O)CCC1`, 7.57% (inactive).

Regarding `CC1(C)C2CC[C@]3(C)C(CC=C4[C@@H]5C[C@@](C)(CO)CC[C@]5(C(=O)O)CC[C@]43C)[C@@]2(C)CC[C@@H]1O` (some centres undefined), the inhibition is 9.9% (inactive). The same measure, in the same setting: in the case of `CCO[C@@H]1OC(C(=O)N2CCOCC2)=C[C@H](C)[C@H]1CCCO` it was -9.82% (inactive).

As for `N#CCc1c(C#N)c(N)nc(N2CCCC2)c1C#N`, the inhibition is 14.6% (inactive).

In the case of `CCC1(CC)C(=O)C2=C3C1[C@H](C(=O)OC)C=C(C(=O)OC)C[C@H]3[C@H]1C(=O)N(Cc3ccccc3)C(=O)[C@H]1[C@H]2C` (some centres undefined), the inhibition is -0.95% (inactive). As for `COCc1cc(=O)[nH]c2cc(NC(=O)C(F)(F)F)c(C)cc12`, the inhibition was 39.2% (active). Under setting [1], the inhibition amounted to 46.2%. For `COc1ccc(CNC(=O)[C@@H]2CC=C[C@@H]3CCN(C4CC4)C(=O)[C@@H]32)cc1`, the inhibition was 4.14% (inactive). Regarding `CCCn1c(=NC(C)=O)c(C(=O)OCC)cc2c(=O)n3ccccc3nc21`, the inhibition was 48.4% (active). The inhibition under setting [1] worked out at 60.1%.

Regarding `CC(=O)n1cc([C@@H]2C=C(C(=O)N3CCN(Cc4ccc5c(c4)OCO5)CC3)O[C@H](OCc3ccc(CO)cc3)C2)c2ccccc21`, the inhibition is 5.68% (inactive). Regarding `CN(C(=O)c1ccccn1)c1nnc(-c2ccccn2)s1`, the inhibition is 73.7% (active). Under setting [1], the inhibition stood at 110%. As to `CNC(=O)c1cc2c(ccc3ccccc32)oc1=N`, the inhibition is 52.7% (active). For the same compound, the inhibition under setting [1] is 155%. `CCOC(=O)c1c(NC(=O)C(C)Sc2c[nH]c3ccccc23)sc2c1CCC2` (centres undefined): the inhibition is -9.18% (inactive).

`CC(=O)Nc1ccc(-c2cn3cccnc3n2)cc1`: the inhibition is 102% (active). In addition, the inhibition under setting [1] was 156%. Consider `CCOC(=O)c1ccccc1NC(=O)c1c(N)n(C)c(=O)[nH]c1=O`, for which the inhibition is 7.68% (inactive).

Regarding `CNC(=O)c1[nH]cnc1C(=O)N[C@@H](CC(C)C)C(=O)OCc1ccccc1`, the inhibition is 1.9% (inactive). `O=C1NC[C@@H](Cc2ccc(O)cc2)N(CCc2cccc(F)c2)C1=O`: the inhibition was 6.42% (inactive). As to `COc1ccc(C2/C=C\CN(CC(C)C)CC(=O)N2Cc2ccc(F)cc2)cc1` (centres undefined), the inhibition is -6.08% (inactive).

Consider `COC(C[C@@H]1O[C@@H]1C(=O)[C@@H](C)OCc1ccccc1)OC`, for which the inhibition is 13.7% (inactive). On the same count and under the same terms, in the case of `C/C=C(\C)C(=O)N1CC2(CC(c3cccc(NC(=O)CCCCC)c3)=NO2)C[C@@H]1C(N)=O` (some centres undefined) it was -5.61% (inactive); in that of `COc1ccc(C[C@H]2CN3C(=NC[C@H]3C)N2CCNC(=O)CCC2CCCCC2)cc1`, 6.01% (inactive). As for `CC1=C(N2CCN(c3ncccn3)CC2)CCC1=O`, the inhibition is 12.7% (inactive). Same read-out and setting: in the case of `COP1(=O)C[C@@H](O)[C@@H](O)[C@@H](COCc2ccccc2)O1` (some centres undefined) it was 11.1% (inactive); in that of `CC1(C)S[C@@H]2[C@H](NC(=O)COc3ccccc3)C(=O)N2C1C(=O)OCc1ccccc1` (some centres undefined), 5.36% (inactive); in that of `CC(=O)c1ccc2c(ccc3ccccc32)c1`, 5.48% (inactive). The same measure, in the same setting: then `CCCC[C@@H]1CN=C(N)N1CCc1cccc(F)c1`, with 4.76% (inactive); and `COC(=O)CCCC1=CC2=CC(=O)C(C)(OC(=O)c3cccs3)C(=O)C2=CN1CC1CC1` (centres undefined), with 1.92% (inactive).

Take `C=C1CCN([C@@H](Cc2ccccc2)C(=O)N2CCOCC2)S(=O)(=O)c2ccccc21`: the inhibition was -7.13% (inactive).

The values above are taken from PubChem BioAssay AID1532 (PCMD, 2009).
